# Only a selection was taken, and hits are over-represented in it overall.
# Pf Dd2 inh = qHTS Primary assay for Inhibitors of Plasmodium falciparum Dd2 growth in vitro; Potency, µM (top dose mostly 28.9 µM), without a hit: at the top dose activity, negative = inhibition, most hits filed as inhibitors; P. falciparum Dd2 growth, SYBR Green, 72 h; AID 1347417, 2020; 120,000 compounds, 4.3% hits; active means well fitted inhibition curve with a large enough effect;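 further: plate controls were DMSO vehicle for no effect and reference drug for full effect; nearly all actives have a fitted effect of over 65% in size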
#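 Infected erythrocytes (Dd2, 0.3% parasitemia, 2.5% hematocrit final) are added to compound in RPMI-1640/Albumax II medium, grown 72 h at 37C in low oxygen, then lysed with saponin/Triton-X containing SYBR Green and read by fluorescence.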
# Numbers without * were called inactive; i = inactive; [ ] = remark or other dose. Potency means the concentration at half of the fitted maximal effect.
SMILES,Pf Dd2 inh
COC(=O)c1cc2n(n1)CCCN(C(=O)c1ccc(OC)nc1OC)C2,-1.2%
COC[C@@H]1CN(S(=O)(=O)c2ccccc2)C[C@H]1c1ccncc1,24.2%
O[C@H]1[C@H](NCc2ccc(-c3ccccc3)cc2)[C@H]2CO[C@H](O2)[C@@H]1Sc1ccccc1,-28.9%[44.1 µM]
O=C(Cc1ccc(N(Cc2ccc(F)cc2)C(=O)c2ccco2)cc1)NCCc1ccccc1,-2.7%
CCCOC(=O)c1cccc(Nc2nc(C(=O)OCC)nc3ccccc23)c1,5.62µM*
CN(C)C[C@@H]1CN(c2ncccn2)C[C@H]1NS(=O)(=O)c1cccnc1,i
O=C(CN1C(=O)NC(c2ccc(Cl)cc2)C2=C1COC2=O)Nc1ccc2c(c1)OCCO2 (stereo not given),-14.3%
Cc1cn2nc(C(=O)NCc3ccc(F)cc3F)cc2c(=O)[nH]1,3.16µM*
CN(C)[C@@H]1CN(C(=O)c2ccoc2)CC[C@@H]1CO,i
CC(C)NC(=O)N1CCC2(CC1)CN(C(=O)Cc1ccccc1)CCO2,-19.2%
Cc1ccc(S(=O)(=O)N2CCCC3(CCC(=O)N(C4CC4)C3)C2)cc1C (stereo not given),1.7%
CCOC(=O)C1=C(CN2CCN(c3cc(C)ccc3C)CC2)NC(=O)NC1c1ccc(Cl)cc1 (stereo not given),10µM*
C=CCn1c(-c2ccc(F)cc2)cn2cc(C(=O)N[C@@H](C)CO)nc2c1=O,-16.8%
COc1ccc(C(=O)N2CCC3(CC2)CNC(=O)c2ccccc2O3)cc1,-16.2%
COCCN1Cc2[nH]nc(-c3cccc(C(F)(F)F)c3)c2CC1=O,-6.8%[44.1 µM]
CCC1Oc2ccc(NC(=O)c3ccccc3F)cc2CN(CCc2ccc(OC)c(OC)c2)C1=O (stereo not given),1.78µM*
COC(=O)[C@@H]1Cc2ncn(Cc3ccc(Cl)cc3)c2CN1Cc1cccc(C#N)c1,11.2µM*
Cc1ccc2c(c1)C(c1ccccc1)N(C(=O)c1ccc(S(=O)(=O)N3CCCC3)cc1)CC(=O)N2 (stereo not given),-21.5%
Cc1ccc(NC(=O)Cn2c(C)cc3nc4n(c(=O)c32)CCCC4)cc1Cl,-18.1%
CN(C)c1ccc(NC(=O)Cn2cccc2-c2nc(-c3ccc4c(c3)OCO4)no2)cc1,6.8%
FC(F)(F)Oc1cccc(CN2CCC[C@H]2c2nc(-c3ccc(N4CCOCC4)nc3)no2)c1,-12.0%
Cc1ccc(C(=O)Nc2ccc3c(N4CCOCC4)ncnc3c2)cc1F,-19.2%
COc1ccc(CNC(=O)c2cc3sccc3n2Cc2ccc(F)cc2)cc1,-1.3%
COCCNC(=O)c1ccc2c(c1)N(C)C(CC(=O)N1CCC(C)CC1)CO2 (stereo not given),-7.8%
Cc1ccc(CNC(=O)c2ccc3c(c2)N(C)C2CCCCCN2C3=O)cc1C (stereo not given),i
SMILES,Pf Dd2 inh
COCCOC1CCOC2(CCN(C(=O)c3ccc(OC)c(OC)c3)CC2)C1 (stereo not given),i
Cc1cn2nc(C(=O)NCc3ccccc3C)cc2c(=O)[nH]1,24.8%
CN1CC2(C1)C(=O)N(Cc1cccc(Cl)c1)C(=O)[C@@H]1C[C@@H](O)CN12,i
CC[C@H]1CN(S(=O)(=O)c2ccccc2)CC[C@H]1CC(=O)N1CCOCC1,i
Cc1ccc(-c2nc(-c3cccs3)c(-c3cccs3)[nH]2)cc1,-19.0%
COCCNC[C@@H]1C=C(C)[C@H](Cc2nnc(-c3ccc(N(C)C)cc3)o2)C[C@H]1C(C)C,3.55µM*
CNC(=O)c1cc(-c2ccccc2OC)cc2c1OCCN2Cc1cccnc1,-5.3%[44.1 µM]
CCCN(Cc1nccn1C)C(=O)c1cccc(C2CCNC2)c1 (stereo not given),15.0%
NCCc1cccc(CN2CCC(OCc3ccccc3)CC2)c1,4.47µM*
COc1ccc(CNC(=O)CCc2nc3cccnc3n2Cc2ccc(OC)cc2)cc1,-3.7%
CC(C)(O)CCc1cccc(C(=O)N2CCN(CC3CCCC3)CC2)c1,-12.6%
CC1CCN(C(=O)Cn2c(-c3cccs3)cc3cc(Cl)ccc32)CC1,-7.8%
CNC(=O)N1CCC(C2CCN(Cc3ccncc3F)C2)CC1 (stereo not given),-0.6%
COc1ccc(Nc2cc(C)c3cc(NC(=O)COc4cccc(C)c4)ccc3n2)cc1,3.98µM*
O=C1CO[C@H]2CN(Cc3c[nH]c4ccccc34)C[C@H]2N1,-21.0%[44.1 µM]
COCCc1noc([C@@H]2CN(Cc3ccoc3)C[C@H]2CO)n1,6.3%
Cc1ncc(CN2CCC(C3(c4cccnc4)NC(=O)NC3=O)CC2)[nH]1 (stereo not given),7.8%
Cc1noc2c(Nc3ccc(C(N)=O)cc3)cc(-c3ccc(F)cc3)nc12,-3.7%[44.1 µM]
CCOC(=O)C(C)N1CCOc2c(O)cc(-c3cccc(Cl)c3)cc2C1 (stereo not given),11.2µM*
Cc1nnsc1C(=O)N[C@H]1CCN(C(=O)CSCC(=O)O)[C@H](C(=O)N[C@H](Cc2ccccc2)C(N)=O)C1,9.4%
O=C(NCCN1CCOCC1)C1CN(S(=O)(=O)c2ccccc2)CC12CCCCC2 (stereo not given),3.98µM*
COCC(=O)NC1CCC12CCN(C(=O)CC1CCCCC1)CC2 (stereo not given),i
COCCCNC(=O)C1c2ccccc2C(=O)N(C2CCCCC2)C12CCCCC2 (stereo not given),-3.8%
COc1ccc(S(=O)(=O)N2CCC(Oc3cccc(C(F)(F)F)c3)CC2)cc1OC,9.4%
Cc1ccc(C)c(Cn2c(C(C)NC(=O)c3ccccc3)nc3ccccc32)c1 (stereo not given),-14.7%
SMILES,Pf Dd2 inh
CCS(=O)(=O)N1CCC(N2C(=O)C3(CCCC3)C2c2ccccc2)CC1 (stereo not given),i
COc1ccc(-c2nnc3ccc(N4CCc5ccccc5CC4)nn23)nc1,i
COc1ccc(C(=O)N[C@@H]2CCC[C@@H]2C(=O)N2CCN(c3cc(C)ccc3C)CC2)cc1,5.01µM*
COc1ccc(-c2ccc3nnc(CNC(=O)C(C)Oc4ccccc4)n3n2)cc1 (stereo not given),i
CNC(C)c1cccc(C(F)(F)F)c1 (stereo not given),-6.9%[44.1 µM]
O=C1c2[nH]nc(-c3ccccc3O)c2C(c2ccc(Cl)cc2)N1CCc1ccccc1 (stereo not given),8.91µM*
CCC(CC)NC(=O)C1CCCN(S(C)(=O)=O)CCC(=O)NCC1 (stereo not given),8.4%
O=C1NCc2ccccc2CC12CCCN2Cc1ccc(O)cc1 (stereo not given),-23.0%
Cc1noc(C)c1CC(=O)NC1CCCc2c1[nH]c1c(Cl)cccc21 (stereo not given),7.94µM*
CCN(C(=O)CN1C(=O)C(c2ccccc2)=NC12CCCCC2)c1cccc(C)c1,i
Cc1cnc(CC2CCN(S(=O)(=O)c3ccccc3)CC2)n1Cc1ccccc1,0.562µM*
O=C(NC1CCCC1)c1ccc2c(c1)N(Cc1ccccc1F)C(=O)c1ccccc1S2,i
COc1ccc(NC(=O)CCS(=O)(=O)c2cc(Br)cc3c2N(C(C)=O)CC3)c(OC)c1,i
Cc1noc(C)c1-c1cc2cc(C(C)C)oc2c(Nc2ccn(C)n2)n1,-1.6%[44.1 µM]
O=C(NC1CCCC1)N1CCCN(c2nc3ncccc3o2)CC1,14.3%[44.1 µM]
O=C(C1CCC(CNS(=O)(=O)c2ccc(Br)s2)CC1)N1CCN(c2ccccc2)CC1 (stereo not given),-5.9%
Cc1noc(C)c1-c1cnc(Nc2cc(F)cc(N3CCOCC3)c2)c2c1CCO2,-5.9%[44.1 µM]
COCC(=O)N1CC(C(=O)NCc2ccncc2)C2(CCOCC2)C1 (stereo not given),17.4%
CN(C)c1ccc(CN(C)C2CCOc3ccccc32)cc1 (stereo not given),-20.1%[44.1 µM]
CC(C)c1ccc(NC(=O)c2ccc(F)c(S(=O)(=O)N3CCN(c4ccccc4F)CC3)c2)cc1,i
CCOc1ccccc1N(C)C(=O)C1CCCN(c2ncnc3c2nc2n3CCCCC2)C1 (stereo not given),-2.2%

# Bioassay records as filed in PubChem.
